The structures appear in SMILES notation. Compounds without any hit were thinned out: in the full panel of roughly 83,000, 20% have a hit.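 48-hour exposure, single concentration, 96-well plates; percent growth endpoint where 0 means no net growth. Active: below 10.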 Calls of active or inactive are those of the source.

Holding throughout (test): NCI-60 one-dose screen, 48 h (100 = growth as untreated, 0 = no growth, -100 = all killed)
One assay deals with NCI-H226 lung. Particulars: 10 µM.
For a further assay, the system named is NCI-H322M lung. The conditions noted are these: 10 µM.
In another assay the test system is HOP-62 NSCLC. The conditions noted are these: 10 µM.
The next assay concerns NCI-H460 lung. Particulars: 10 µM.
A further assay concerns NCI-H522 lung. Particulars: 10 µM.
The next assay deals with COLO 205 colon. Particulars: 10 µM.
The next assay has as its system DU-145 prostate. Particulars: 10 µM.
A further assay deals with SF-268 CNS. The conditions noted are these: 10 µM.
For the next assay, the system named is SF-295 CNS. The conditions noted are these: 10 µM.
In a further assay the test system is SF-539 CNS. The conditions noted are these: 10 µM.
The next assay has as its system UACC-257 melanoma. The conditions noted are these: 10 µM.
The subject of the next assay is M14 melanoma. The conditions noted are these: 10 µM.
The test system of the next assay is HCT-15 colon. Particulars: 10 µM.
A further assay deals with HT29 colon. The conditions noted are these: 10 µM.
The test system of a further assay is SNB-19 CNS. The conditions noted are these: 10 µM.
The next assay concerns U251 CNS. Particulars: 10 µM.
The test system of the next assay is SK-MEL-5 melanoma. Particulars: 10 µM.
For another assay, the system named is UACC-62 melanoma. The conditions noted are these: 10 µM.
A further assay deals with SK-MEL-2 melanoma. Particulars: 10 µM.
The test system of the next assay is HL-60(TB) leukemia. Particulars: 10 µM unless noted.

As for `COC(=O)C[C@](O)(CCCC(C)C)C(=O)O[C@H]1C(OC)=C[C@@]23CCCN2CCc2cc4c(cc2[C@@H]13)OCO4`, the growth with NCI-H226 lung is -12.3% (active); in the assay on NCI-H322M lung, 25.4% (inactive); in the assay on HOP-62 NSCLC it was 21.3% (inactive); in the assay with NCI-H460 lung, -28.6% (active); in the assay with NCI-H522 lung, -59.4% (active); in the assay with COLO 205 colon it was -2.77% (active). Moreover, the growth in the assay on DU-145 prostate was -3.16% (active); in the assay with SF-268 CNS, 3.83% (active); in the assay on SF-295 CNS it was -8.14% (active); in the assay with SF-539 CNS, -47.7% (active); in the assay with UACC-257 melanoma, -25.9% (active); with M14 melanoma it was -46.4% (active). Further, the growth in the assay on HCT-15 colon is -21.1% (active); in the assay with HT29 colon, -22.7% (active); in the assay on SNB-19 CNS, -27.7% (active); in the assay with U251 CNS it was -19.5% (active); with SK-MEL-5 melanoma, -39% (active); with UACC-62 melanoma, 0.442% (active). Moreover, the values for the growth with SK-MEL-2 melanoma and in the assay on HL-60(TB) leukemia were -0.0193% (active) and -28.7% (active), respectively.
For the molecule `O=C([Se]C1C=CCCC1)c1ccc(C(=O)[Se]C2C=CCCC2)s1` (stereo not given), the growth in the assay with NCI-H226 lung was -42.9% (active); in the assay with NCI-H322M lung it was -28.5% (active); in the assay with HOP-62 NSCLC, -50.6% (active); in the assay on NCI-H460 lung it was 4.46% (active); in the assay on NCI-H522 lung, -92.8% (active); in the assay with COLO 205 colon, -95.7% (active). Also, the growth in the assay on DU-145 prostate was -3.45% (active); in the assay on SF-268 CNS, 0.795% (active); with SF-295 CNS it was -44.2% (active); in the assay on SF-539 CNS, -100% (active); with UACC-257 melanoma, -74.7% (active); in the assay on M14 melanoma, -81.2% (active). The growth in the assay with HCT-15 colon was -25.1% (active); in the assay with HT29 colon, -25.6% (active); in the assay with SNB-19 CNS, -93.8% (active); in the assay on U251 CNS, -88% (active); with SK-MEL-5 melanoma, -88.8% (active); in the assay with UACC-62 melanoma it was -89.2% (active). Besides, the growth was -37.7% (active) in the assay with SK-MEL-2 melanoma and 1.11% (active) in the assay with HL-60(TB) leukemia.
Take `O=C(/C=C/c1cccc(Br)c1)c1nc2ccccc2n1Cc1ccc(Br)cc1`: the growth in the assay with NCI-H226 lung is -67.7% (active); in the assay on NCI-H322M lung it was 51.9% (inactive); in the assay on HOP-62 NSCLC, -42% (active); in the assay on NCI-H460 lung it was -40.3% (active); with NCI-H522 lung it was -53.4% (active); with COLO 205 colon, -34.1% (active). For the same molecule, the growth in the assay on DU-145 prostate is 4.37% (active); in the assay with SF-268 CNS, 26.8% (inactive); with SF-295 CNS, -19.7% (active); with SF-539 CNS it was -66% (active); in the assay on UACC-257 melanoma, 6.73% (active); with M14 melanoma, -31.7% (active). Further, the growth with HCT-15 colon was -78% (active); in the assay on HT29 colon it was -49% (active); in the assay with SNB-19 CNS, -67% (active); in the assay on U251 CNS, -83.3% (active); in the assay on SK-MEL-5 melanoma, -26.4% (active); with UACC-62 melanoma, -82.5% (active). For the same molecule, the growth with SK-MEL-2 melanoma was -42.3% (active); in the assay with HL-60(TB) leukemia it was -19.3% (active).
For the molecule `COc1cc(OC)c(S(=O)(=O)N(CCCl)CCCl)cc1C(=O)/C=C/c1ccc(C)cc1`, the growth with NCI-H226 lung is 81.5% (inactive); in the assay on NCI-H322M lung, 89.1% (inactive); in the assay with HOP-62 NSCLC, 70.8% (inactive); in the assay with NCI-H460 lung it was 31.9% (inactive); in the assay with NCI-H522 lung, 82.6% (inactive); in the assay with COLO 205 colon it was 117% (inactive). For the same molecule, the growth with DU-145 prostate is 88.3% (inactive); in the assay with SF-268 CNS it was 67.2% (inactive); in the assay on SF-295 CNS it was 66.7% (inactive); in the assay on SF-539 CNS, 56.9% (inactive); with UACC-257 melanoma it was 90% (inactive); in the assay on M14 melanoma, 86.4% (inactive). In addition, the growth in the assay on HCT-15 colon is 81.8% (inactive); in the assay with HT29 colon, 80.7% (inactive); in the assay on SNB-19 CNS, 29.8% (inactive); in the assay on U251 CNS, -2.54% (active); in the assay on SK-MEL-5 melanoma it was 97.5% (inactive); in the assay with UACC-62 melanoma it was 74.3% (inactive). Further, the growth in the assay with SK-MEL-2 melanoma was 92.3% (inactive); in the assay with HL-60(TB) leukemia, 65.6% (inactive).
`C#CC[Se]C(=O)c1ccc(C(=O)[Se]CC#C)s1`: the growth in the assay with NCI-H226 lung is 76.5% (inactive); in the assay on NCI-H322M lung, 14.5% (inactive); in the assay on HOP-62 NSCLC, 29.8% (inactive); with NCI-H460 lung, 40.9% (inactive); with NCI-H522 lung it was 99.8% (inactive); in the assay with COLO 205 colon, 86% (inactive). In addition, the growth is 56% (inactive) with DU-145 prostate; 105% (inactive) in the assay with SF-268 CNS; 13.3% (inactive) with SF-295 CNS; 65.5% (inactive) in the assay on SF-539 CNS; 90.7% (inactive) with UACC-257 melanoma; 73.7% (inactive) in the assay with M14 melanoma. The growth in the assay with HCT-15 colon was 93.2% (inactive); in the assay with HT29 colon, 63.6% (inactive); in the assay with SNB-19 CNS it was 58.7% (inactive); in the assay on U251 CNS it was 44.7% (inactive); in the assay on SK-MEL-5 melanoma it was 96.6% (inactive); in the assay on UACC-62 melanoma, 92.3% (inactive). Also, the growth in the assay with SK-MEL-2 melanoma is 126% (inactive); in the assay with HL-60(TB) leukemia, -19.7% (active).
On to `COc1ccc(Cn2cc(C#N)c(N)c2C(C)=O)c(OC)c1`, for which, in the assay on HL-60(TB) leukemia, the growth is 99% (inactive).
For the molecule `C#CCCCN(CCNc1ccnc2cc(Cl)ccc12)C(=O)CCC(=O)O[C@@H]1O[C@@H]2OC3(C)CC[C@H]4[C@H](C)CC[C@@H]([C@H]1C)[C@@]24OO3`, the growth is 44.9% (inactive) in the assay with NCI-H226 lung; 65.1% (inactive) in the assay on NCI-H322M lung; 58.9% (inactive) in the assay with HOP-62 NSCLC; 40.6% (inactive) in the assay with NCI-H460 lung; 8.38% (active) with NCI-H522 lung; 7.04% (active) with COLO 205 colon. The growth with DU-145 prostate was 59.1% (inactive); in the assay on SF-268 CNS it was 56.9% (inactive); in the assay on SF-295 CNS, 33.8% (inactive); in the assay with SF-539 CNS, 39.2% (inactive); with UACC-257 melanoma it was 29.3% (inactive); in the assay with M14 melanoma, 37.7% (inactive). Besides, the growth in the assay on HCT-15 colon is 12.1% (inactive); in the assay on HT29 colon, 4.95% (active); in the assay with SNB-19 CNS, 56.5% (inactive); in the assay on U251 CNS, 45.7% (inactive); in the assay with SK-MEL-5 melanoma, -36.1% (active); in the assay with UACC-62 melanoma, 31.4% (inactive). For the same molecule, the growth in the assay with SK-MEL-2 melanoma is 43.9% (inactive); with HL-60(TB) leukemia it was -26.3% (active).
Take `CC[C@]12C=CCN3CC[C@@]4(c5ccc(OC)cc5N(C)[C@H]4[C@@](O)(C(=O)OC)[C@@H]1OC(=O)CCC[P+](c1ccc(C)cc1)(c1ccc(C)cc1)c1ccc(C)cc1)[C@@H]32`: the growth was -77.4% (active) in the assay on NCI-H226 lung; -98.4% (active) with NCI-H322M lung; -81.6% (active) in the assay on HOP-62 NSCLC; -85.2% (active) in the assay on NCI-H460 lung; -86.3% (active) with NCI-H522 lung; -50.2% (active) in the assay on COLO 205 colon. The growth with DU-145 prostate is -78.5% (active); in the assay on SF-268 CNS it was -46.3% (active); with SF-295 CNS it was -89.1% (active); in the assay on SF-539 CNS, -96.6% (active); with UACC-257 melanoma it was -92.7% (active); in the assay on M14 melanoma it was -85.3% (active). The growth is -91% (active) in the assay with HCT-15 colon; -80.7% (active) in the assay with HT29 colon; -97.3% (active) with SNB-19 CNS; -91.2% (active) in the assay with U251 CNS; -99.4% (active) in the assay on SK-MEL-5 melanoma; -96.8% (active) with UACC-62 melanoma. In addition, the growth with SK-MEL-2 melanoma is -85.4% (active); in the assay on HL-60(TB) leukemia, -47.5% (active).
On to `CC1=C(CCC=O)C2=C(C)C3(CC3)[C@@](C)(O)C(=O)C2=C1`, for which the growth in the assay on NCI-H226 lung was -61.5% (active); in the assay with NCI-H322M lung, -84.9% (active); with HOP-62 NSCLC, -62.7% (active); in the assay with NCI-H460 lung, -42.6% (active); in the assay on NCI-H522 lung, -90% (active); in the assay with COLO 205 colon, -71.4% (active). The growth with DU-145 prostate is -100% (active); in the assay on SF-268 CNS, 6.81% (active); in the assay with SF-295 CNS, -64.3% (active); with SF-539 CNS, -100% (active); in the assay with UACC-257 melanoma, -92.1% (active); with M14 melanoma, -56.8% (active). Also, the growth with HCT-15 colon is -71.1% (active); in the assay with HT29 colon, -56.1% (active); in the assay on SNB-19 CNS it was -100% (active); in the assay on U251 CNS, -99.6% (active); in the assay on SK-MEL-5 melanoma, -100% (active); in the assay on UACC-62 melanoma, -96.5% (active). Also, the growth in the assay with SK-MEL-2 melanoma was -70.6% (active).

The record behind these values is PubChem BioAssay (NCI).
